From the supplement of paper PMC6658780
Counter-ions that a name gives are not always drawn. ± gives the standard deviation of the averaged measurements.

System: Escherichia coli ATCC BAA-2469
Assay: percent growth inhibition of drug alone vs DMSO control; higher = more growth inhibition
Settings: antibiotic (0.125x MIC): none (0.1% DMSO); 7 µM
Description: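 Prestwick drugs tested at 20 uM and 7 uM with an antibiotic at 0.125x MIC (16 mg/L when MIC >128 mg/L) against E. coli ATCC BAA-2469 (NDM-1) in CAMHB, 384-well plates, duplicate runs. Percent growth inhibition was computed from OD600 (24 h minus 0 h) relative to DMSO wells. Drug + DMSO-only wells are also given. […]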

Compound	percent growth inhibition of drug alone [%]
C[C@]12CC[C@H](O)C[C@@H]1CC[C@@H]1[C@@H]2CC[C@]2(C)C(=O)CC[C@@H]12 [Epiandrosterone]	-0.756 ± 0.88
Oc1cc(Cl)ccc1Oc1ccc(Cl)cc1Cl [Triclosan]	103 ± 3.2
O=C([O-])c1ccccc1-c1c2cc(Br)c(=O)cc-2oc2[c]([Hg+])c([O-])c(Br)cc12.[Na+].[Na+].[OH-] [Merbromin]	0.201 ± 1.7
O=C(CCCN1CCC2(CC1)C(=O)NCN2c1ccccc1)c1ccc(F)cc1 [Spiperone]	3 ± 1.4
NCC1(CC(=O)O)CCCCC1 [Gabapentin]	-0.379 ± 0.84
CN1[C@@H]2CC[C@H]1C[C@@H](OC(=O)C(CO)c1ccccc1)C2 (some centres not stated) [Atropine sulfate monohydrate]	1.11 ± 0.46

Same assay, conditions: antibiotic (0.125x MIC): none (0.1% DMSO); 20 µM

Compound	percent growth inhibition of drug alone [%]
C[C@]12CC[C@H](O)C[C@@H]1CC[C@@H]1[C@@H]2CC[C@]2(C)C(=O)CC[C@@H]12 [Epiandrosterone]	1.48 ± 2.3
Oc1cc(Cl)ccc1Oc1ccc(Cl)cc1Cl [Triclosan]	107 ± 2.6
O=C([O-])c1ccccc1-c1c2cc(Br)c(=O)cc-2oc2[c]([Hg+])c([O-])c(Br)cc12.[Na+].[Na+].[OH-] [Merbromin]	38.2 ± 18
O=C(CCCN1CCC2(CC1)C(=O)NCN2c1ccccc1)c1ccc(F)cc1 [Spiperone]	2.07 ± 2.2
NCC1(CC(=O)O)CCCCC1 [Gabapentin]	-1.41 ± 0.8
CN1[C@@H]2CC[C@H]1C[C@@H](OC(=O)C(CO)c1ccccc1)C2 (some centres not stated) [Atropine sulfate monohydrate]	-0.0722 ± 0.38
